The whole screen tested about 5,500 compounds, of which about 2,000 (36%) were called active. Roughly 18% stayed inconclusive and do not appear here. No stated cut-off is given here; in the data, active means normalized growth mostly below about 0.91 (no sharp cut-off); inconclusive means no clear call, values can overlap the other calls; inactive means mostly above about 0.92. Some of the results follow.
Assay: chemical genetic growth profiling, strain panel (AID 1159580);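 further: tested at 20 µM; growth read once vehicle control cultures reached saturation at 30 °C; 1 = growth at the plate median or of vehicle wells; lower values mean less growth of the strain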
Conditions: growth OD

Measured: normalized growth

CCC(c1ccc(O)cc1)C(CC)c1ccc(O)cc1 (stereo not drawn)
active: S. cerevisiae deletion strains, locus YKL009W, strain mrt4, hits give low values 0.871 | S. cerevisiae deletion strains, locus YLL026W, hits give low values 0.862 | S. cerevisiae deletion strains, locus YLR027C, strain aat2, hits give low values 0.829 | S. cerevisiae deletion strains, locus YLR039C, strain RIC1, hits give low values 0.6 | S. cerevisiae deletion strains, locus YLR221C, strain rsa3, hits give low values 0.828 | S. cerevisiae deletion strains, locus YLR258W, strain gsy2, hits give low values 0.902 | S. cerevisiae deletion strains, locus YLR262C, strain YPT6 (second series), hits give low values 0.396 | S. cerevisiae deletion strains, locus YLR262C, strain YPT6, hits give low values 0.575 | S. cerevisiae deletion strains, locus YLR320W, strain mms22, hits give low values 0.868 | S. cerevisiae deletion strains, locus YML120C, strain ndi1, hits give low values 0.733 | S. cerevisiae deletion strains, locus YMR058W, strain fet3, hits give low values 0.864 | S. cerevisiae deletion strains, locus YMR205C, strain PFK2, hits give low values 0.844 | S. cerevisiae deletion strains, locus YMR307W, strain GAS1, hits give low values 0.592 | S. cerevisiae deletion strains, locus YNL071W, strain lat1, hits give low values 0.786 | S. cerevisiae deletion strains, locus YNL307C, strain MCK1, hits give low values 0.877 | S. cerevisiae deletion strains, locus YOR001W, strain rrp6, hits give low values 0.808 | S. cerevisiae deletion strains, locus YOR106W, strain vam3, hits give low values 0.804 | S. cerevisiae deletion strains, locus YOR184W, strain ser1, hits give low values 0.761 | S. cerevisiae deletion strains, locus YPL051W, strain arl3, hits give low values 0.849
inactive: S. cerevisiae deletion strains, locus YJR075W, strain HOC1, hits give low values 1.01 | S. cerevisiae deletion strains, locus YKL068W, hits give low values 0.99 | S. cerevisiae deletion strains, locus YKL085W, strain MDH1 (second series), hits give low values 0.984 | S. cerevisiae deletion strains, locus YKL085W, strain MDH1, hits give low values 0.984 | S. cerevisiae deletion strains, locus YKL160W, strain elf1, hits give low values 0.928 | S. cerevisiae deletion strains, locus YKL190W, strain CNB1, hits give low values 0.994 | S. cerevisiae deletion strains, locus YKR001C, strain vps1, hits give low values 0.99 | S. cerevisiae deletion strains, locus YKR026C, strain gcn3, hits give low values 0.982 | S. cerevisiae deletion strains, locus YKR091W, strain srl3, hits give low values 1 | S. cerevisiae deletion strains, locus YLL001W, strain dnm1, hits give low values 0.943 | S. cerevisiae deletion strains, locus YLL041C, strain sdh2, hits give low values 0.976 | S. cerevisiae deletion strains, locus YLR058C, strain SHM2, hits give low values 1 | S. cerevisiae deletion strains, locus YLR102C, strain apc9, hits give low values 1.01 | S. cerevisiae deletion strains, locus YLR268W, strain sec22, hits give low values 0.912 | S. cerevisiae deletion strains, locus YLR330W, strain CHS5, hits give low values 1.01 | S. cerevisiae deletion strains, locus YLR342W, strain FKS1 (second series), hits give low values 0.962 | S. cerevisiae deletion strains, locus YLR342W, strain FKS1, hits give low values 0.938 | S. cerevisiae deletion strains, locus YLR357W, strain rsc2, hits give low values 0.984 | S. cerevisiae deletion strains, locus YLR370C, strain arc18, hits give low values 0.993 | S. cerevisiae deletion strains, locus YLR371W, strain rom2, hits give low values 1.01 | S. cerevisiae deletion strains, locus YLR384C, strain iki3, hits give low values 1.01 | S. cerevisiae deletion strains, locus YLR418C, strain cdc73, hits give low values 0.871 | S. cerevisiae deletion strains, locus YML016C, strain PPZ1, hits give low values 0.996 | S. cerevisiae deletion strains, locus YML032C, strain rad52, hits give low values 0.935 | S. cerevisiae deletion strains, locus YML124C, strain tub3, hits give low values 1.01 | S. cerevisiae deletion strains, locus YMR078C, strain ctf18, hits give low values 0.994 | S. cerevisiae deletion strains, locus YMR125W, strain sto1, hits give low values 1.01 | S. cerevisiae deletion strains, locus YMR129W, hits give low values 0.957 | S. cerevisiae deletion strains, locus YMR223W, strain ubp8, hits give low values 0.94 | S. cerevisiae deletion strains, locus YMR231W, strain pep5, hits give low values 1.01 | S. cerevisiae deletion strains, locus YMR263W, strain SAP30, hits give low values 0.973 | S. cerevisiae deletion strains, locus YNL067W, strain RPL9B, hits give low values 0.956 | S. cerevisiae deletion strains, locus YNL128W, strain TEP1, hits give low values 1.02 | S. cerevisiae deletion strains, locus YNL153C, strain GIM3, hits give low values 0.982 | S. cerevisiae deletion strains, locus YNL209W, strain ssb2, hits give low values 0.976 | S. cerevisiae deletion strains, locus YNL233W, strain BNI4, hits give low values 0.974 | S. cerevisiae deletion strains, locus YNL248C, strain rpa49, hits give low values 0.942 | S. cerevisiae deletion strains, locus YNL250W, strain rad50, hits give low values 0.985 | S. cerevisiae deletion strains, locus YNL271C, strain bni1, hits give low values 0.985 | S. cerevisiae deletion strains, locus YNL298W, strain CLA4, hits give low values 0.912 | S. cerevisiae deletion strains, locus YNL322C, strain KRE1 (second series), hits give low values 0.985 | S. cerevisiae deletion strains, locus YNL322C, strain KRE1, hits give low values 1.01 | S. cerevisiae deletion strains, locus YNR049C, strain mso1, hits give low values 1 | S. cerevisiae deletion strains, locus YNR052C, strain pop2, hits give low values 0.938 | S. cerevisiae deletion strains, locus YOL006C, strain TOP1, hits give low values 0.769 | S. cerevisiae deletion strains, locus YOL012C, strain htz1 1.31 | S. cerevisiae deletion strains, locus YOL147C, strain pex11, hits give low values 0.997 | S. cerevisiae deletion strains, locus YOR061W, strain CKA2, hits give low values 0.984 | S. cerevisiae deletion strains, locus YOR069W, strain VPS5, hits give low values 0.999 | S. cerevisiae deletion strains, locus YOR070C, strain gyp1, hits give low values 0.942 | S. cerevisiae deletion strains, locus YOR080W, strain dia2, hits give low values 0.974 | S. cerevisiae deletion strains, locus YOR083W, strain WHI5, hits give low values 0.899 | S. cerevisiae deletion strains, locus YOR136W, strain idh2, hits give low values 0.996 | S. cerevisiae deletion strains, locus YOR144C, strain elg1, hits give low values 1.01 | S. cerevisiae deletion strains, locus YOR265W, strain rbl2, hits give low values 0.966 | S. cerevisiae deletion strains, locus YOR270C, strain vph1, hits give low values 0.792 | S. cerevisiae deletion strains, locus YOR290C, strain snf2, hits give low values 0.953 | S. cerevisiae deletion strains, locus YOR316C, strain cot1, hits give low values 1.01 | S. cerevisiae deletion strains, locus YPL055C, strain LGE1, hits give low values 0.979 | S. cerevisiae deletion strains, locus YPL078C, strain atp4, hits give low values 0.895 | S. cerevisiae deletion strains, locus YPL106C, strain sse1, hits give low values 0.93 | S. cerevisiae deletion strains, locus YPL240C, strain hsp82, hits give low values 0.971 | S. cerevisiae deletion strains, locus YPL241C, strain CIN2, hits give low values 0.998 | S. cerevisiae deletion strains, locus YPR119W, strain clb2, hits give low values 1 | S. cerevisiae deletion strains, locus YPR141C, strain kar3, hits give low values 0.994 | S. cerevisiae deletion strains, locus YPR163C, strain tif3, hits give low values 1.02 | S. cerevisiae deletion strains, locus YPR167C, strain met16, hits give low values 0.987 | S. cerevisiae deletion strains, strain wtn01, hits give low values 0.959 | S. cerevisiae strains, strain wild type, hits give low values 0.995

Reference: PubChem BioAssay AID1159580 (chemical genetic matrix, 2015)
